In PubChem BioAssay AID1135 (Sanford-Burnham Center for Chemical Genomics, 2008):
Among all 200,000 compounds or so, about 65 (0.03%) were called active.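 Rule for the calls: active = over 50% inhibition of tissue-nonspecific alkaline phosphatase at 20 µM in the single-dose screen; inactive = the rest.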 What follows is part of a selection rich in actives, with near analogues and random picks from the rest.

target: Alkaline phosphatase, tissue-nonspecific isozyme (Homo sapiens) (UniProt P05186); assay: human TNAP enzyme inhibitors, primary screen, biochemical, luminescent, high phosphate acceptor level, uHTS (AID 1135); conditions: purified TNAP, CDP-star luminescence, 1 M DEA; at 20 µM; stronger effect = higher value;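 note: plate controls were DMSO wells for no effect and EDTA-quenched wells as full inhibition for full effect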
Sequence (P05186 whole entry, looked up): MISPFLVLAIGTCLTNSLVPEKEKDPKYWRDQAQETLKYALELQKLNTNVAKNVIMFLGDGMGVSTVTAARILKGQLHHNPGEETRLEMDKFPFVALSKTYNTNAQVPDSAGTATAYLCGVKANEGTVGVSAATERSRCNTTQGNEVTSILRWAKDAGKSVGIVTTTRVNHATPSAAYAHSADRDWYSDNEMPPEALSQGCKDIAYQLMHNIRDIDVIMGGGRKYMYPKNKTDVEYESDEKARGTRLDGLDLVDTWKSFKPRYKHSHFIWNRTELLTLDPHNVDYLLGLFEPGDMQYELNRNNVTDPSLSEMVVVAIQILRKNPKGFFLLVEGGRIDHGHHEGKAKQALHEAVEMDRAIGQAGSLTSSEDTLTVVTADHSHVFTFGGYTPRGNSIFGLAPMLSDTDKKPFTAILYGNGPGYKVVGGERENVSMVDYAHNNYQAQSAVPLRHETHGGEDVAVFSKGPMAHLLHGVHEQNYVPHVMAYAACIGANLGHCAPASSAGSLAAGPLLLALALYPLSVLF

inhibition, active:
CC(=O)c1c(C)[nH]c(C(=O)OCC(=O)Nc2sc3c(c2C#N)CCCC3)c1C 50.6%
CCOc1ccc(C(c2c(C)[nH][nH]c2=O)c2c(C)[nH][nH]c2=O)cc1OCC 71.4%

inhibition, inactive:
Nc1nnnn1CC(=O)N/N=C/c1ccc(-c2cccc(Cl)c2)o1 -2.3%
CCn1c(SCC(=O)Nc2nc(C)cs2)nnc1C(C)NC(=O)c1ccccc1 (stereo not drawn) -5.3%
Cn1cnnc1Sc1ccc(S(C)(=O)=O)cc1[N+](=O)[O-] 3.1%
O=C(Oc1c(-c2ccco2)oc2ccccc2c1=O)c1cccnc1 -3.4%
COc1ccc(C2CC(c3ccccc3)=NN2C(=O)c2ccc(Cl)c([N+](=O)[O-])c2)cc1 (stereo not drawn) 0.4%
O=C(N/N=C/c1ccc([N+](=O)[O-])cc1)C(=O)N1CCCC1 1.8%
CC(=O)c1cnc(SCC(=O)O)nc1C -1.6%
CCCCC(CC(C)O)c1n[nH]c(=S)n1-c1ccccc1 (stereo not drawn) 7.9%
O=C(O)c1ccc(N/N=C/c2ccc3ncccc3c2)cc1 0.7%
C(=N\N1CCN(c2ccccn2)CC1)/C1=C(N2CCOCC2)C(=C/c2ccccc2)/CC1 -0.3%
CCC(C)NC(=O)c1nn(C)c(=O)c2ccccc12 (stereo not drawn) -4.5%
COC(=O)c1nn(-c2cccc(Cl)c2)ccc1=O -8.9%
CN1CCN(C(=O)/C(=C\c2ccc3c(c2)OCO3)NC(=O)c2cccs2)CC1 -3.5%
O=C(/C=C/c1ccc(F)cc1)NC(=S)NNC(=O)c1cccnc1 -2.2%
CCCn1nc(C(=O)Nc2ccc3nc(C)sc3c2)c2ccccc2c1=O 0%
CC(C)(C)n1nc2c(c1NC(=O)c1cc3ccccc3o1)CSC2 -7.4%
COc1ccc(Cl)cc1N(CC(=O)N1CCCCC1)S(C)(=O)=O -2.8%
CCC(C)(C)NC(=O)CN(C(=O)CCC(=O)Nc1cc(C)ccn1)c1ccc2c(c1)OCCO2 -6%
CCN(CC)P(=O)(Nc1ccc(SC(F)F)cc1)c1ccc(N(C)C)cc1NC(=O)c1ccco1 (stereo not drawn) -7.3%
CCCCN(C)CCNC(=O)CSCc1ccc(C)cc1 -5.4%
CCOc1ccc(S(=O)(=O)Nc2ccncc2)c(C)c1C -3.2%
O=C(COc1ccc(Cl)cc1)NCc1nnc(SCC(=O)NCC2CCCO2)o1 (stereo not drawn) -2.4%
C#CCCCc1nc2ccccc2c(=O)n1N -3.7%
CC/C(O)=C1\C(=O)CC(C)(C)CC1=NCCc1nc2ccccc2[nH]1 -0.3%
O=C(COc1cc(Cl)c(Cl)cc1Cl)NC(=O)NC1CCCC1 0.7%
CCNC(=O)CC1C(=O)N(c2ccc(F)cc2)C(=O)N1CCc1sccc1C (stereo not drawn) 3.2%
COc1ccc(OC)c(S(=O)(=O)NCCC(C)C)c1 -7.1%
CC(CCc1ccccc1)NCC(O)c1cccc([N+](=O)[O-])c1 (stereo not drawn) -4.1%
CSCCC(NC(=O)c1cc([N+](=O)[O-])cc([N+](=O)[O-])c1)c1nc2ccccc2[nH]1 (stereo not drawn) -6.8%
CCn1c(C(C)NC(=O)c2ccc(C)cc2)n[nH]c1=S (stereo not drawn) -0.4%
Cc1nnc(SC(C(=O)Nc2cc(Cl)cc(Cl)c2)c2ccccc2)[nH]c1=O (stereo not drawn) 2.4%
O=C(NNc1c2ccccc2nc2ccccc12)c1cc2ccccc2cc1O 26.1%
COc1cccc(CN(C)CC(=O)NCc2ccccc2Cl)c1OC 1.3%
COc1cccc(NC(=S)N(Cc2ccc(C)cc2)Cc2ccccn2)c1 -3.4%
CCOc1ccc(CCN2C(=O)c3cccnc3C2=O)cc1OCC 2.6%
CC(=O)c1ccc(N2CCN(CC(=O)Nc3ccccc3N3CCOCC3)CC2)cc1 -5.4%
CCCCn1c(N)c(N(CC)C(=O)/C=C/c2ccco2)c(=O)[nH]c1=O 1.1%
OCCC1CN(Cc2cccc(OC3CCCC3)c2)CCN1Cc1ccsc1 (stereo not drawn) -1.7%
O=C(CC1SC(=Nc2ccccc2)N(Cc2ccccn2)C1=O)Nc1cccc(Cl)c1 (stereo not drawn) 3%
COc1ccc(NS(=O)(=O)c2cc(NC(=O)C3CCCCC3)ccc2N2CCOCC2)cc1 0.1%
Cc1ccc(S(=O)(=O)NC2(C(F)(F)F)NC(=O)N(CCc3ccccc3)C2=O)cc1 (stereo not drawn) -6.1%
Cc1cccc(NC(=S)Nc2ccc(Cl)c(Cl)c2)c1 -5.2%
S=C(NCC1CCCO1)N1CCN(c2ccc(Cl)c(Cl)c2)CC1 (stereo not drawn) -1.7%
Cc1ccc(/C(N)=N/OC(=O)COc2ccc(Cl)c(C)c2)cc1 -6.6%
O=C(NCc1ccncc1)NC12CC3CC(CC(C3)C1)C2 2.3%
CCOC(=O)N/N=C/c1cn(Cc2ccccc2Cl)c2ccccc12 0.2%
O=C(/C(=C/c1cccc(Cl)c1)c1nc2ccccc2[nH]1)c1ccccc1 -1.2%
COCCn1c(=NC(=O)c2ccccc2[N+](=O)[O-])sc2cc(S(C)(=O)=O)ccc21 3.3%
Cc1cccc(C(=O)OCC(=O)Nc2sc3c(c2C#N)CCC3)c1 5.2%
Cc1cc(C)n(-c2ccc3nncn3n2)n1 -4%
Oc1c(Br)cccc1/C=N/Nc1c(F)c(F)c(F)c(F)c1F 4.6%
Cc1cc(C(=O)COC(=O)CNC(=O)c2ccc(F)cc2)c(C)n1Cc1ccco1 1.3%
COc1ccc(N2C(=O)CC(Sc3n[nH]c(-c4ccc(C)cc4)n3)C2=O)cc1 (stereo not drawn) -5.7%
COc1ccc(CCNC(=O)CSc2nc3[nH]ncc3c(=O)n2-c2cccc(C(F)(F)F)c2)cc1OC 2.6%
COc1ccc(NC(=O)CN(Cc2ccccc2)S(C)(=O)=O)cc1OC -3.6%
CC(=O)Nc1sc2c(c1C(c1cccc(F)c1)N1CCN(CCO)CC1)CCCC2 (stereo not drawn) -3.5%
C/C(=N\N=C(N)N)c1ccc(Cl)cc1 -5.8%
O=C(NNC1CC(=O)N(c2cccc(Cl)c2)C1=O)c1cccnc1 (stereo not drawn) -3.4%
CCOc1ccc(NC(=O)CSc2ncnc3c2sc2ccccc23)cc1 -1.9%
CCSc1ccccc1C(=O)Nc1ccc2c(c1)OCO2 -5.5%
COCCN(CCOC)S(=O)(=O)c1ccc(/C(O)=C(\C#N)c2nc3ccccc3[nH]2)cc1 -5.5%
O=C(CN1C(=O)/C(=C/c2ccccc2F)Sc2ccccc21)NCc1cccnc1 -4.7%
Cc1ccccc1C1=NC(C(F)(F)F)(C(F)(F)F)c2c(n(-c3ccc(F)cc3)c(=O)[nH]c2=O)N1 -3.5%
C=CCNc1nc(Nc2ccc(Cl)cc2)nc(OC)n1 -3%
Cc1ccc(C)c(-n2nnnc2SCC(=O)c2c(N)n(C)c(=O)n(C)c2=O)c1 -2.7%
COc1cccc(C2CC(c3ccccc3)=NN2S(=O)(=O)c2ccccc2)c1OC (stereo not drawn) -5.8%
O=C(c1cc(Cl)cc(Cl)c1)N1CCC(=O)N(C(COCc2ccccc2)Cc2ccccc2)CC1 (stereo not drawn) -3.9%
COc1cc2sc(C)nc2cc1C -3.9%
CCOC(=O)c1[nH]ncc1CN1CCCC(C(=O)c2ccc(OC)cc2C)C1 (stereo not drawn) -5.9%
CCN(C(=O)CSc1nc2ccccc2n1CC)C1CCS(=O)(=O)C1 (stereo not drawn) -1.3%
Cc1cc(C)c(NC(=O)c2oc3ccccc3c2COc2ccccc2)c(C)c1 0.7%
CN(C)c1ccc(/C=N/NC(=O)C(O)c2ccc(Br)cc2)cc1 (stereo not drawn) -1.9%
CC(C)c1nc2sc3c(c2c(=O)n1N)CC(C)(C)OC3 -1.5%
c1ccc2c(NC3C4CC5CC(C4)CC3C5)nc(N3CCOCC3)nc2c1 (stereo not drawn) -4.8%
C=CCn1c(SCCOc2ccc(OC)cc2)nnc1C(NC(=O)c1ccc(OC)cc1)C(C)C (stereo not drawn) -3.4%
COc1ccccc1Oc1ccc(N/C=C2/CCCC2=O)cc1 -1.1%
CCOC(=O)C1C(c2ccc(Cl)cc2)NC(=S)NC1(O)C(F)(F)F (stereo not drawn) 4.4%
Cc1[nH][nH]c(=O)c1C(c1ccc2c(c1)OCO2)c1c(C)[nH][nH]c1=O 44%
O=C(O)c1ccc(NS(=O)(=O)c2ccc3c(c2)C(=O)c2cc(S(=O)(=O)Nc4ccc(C(=O)O)cc4)ccc2-3)cc1 2.8%
Cc1ccc(NC(=O)CSCC(=O)NC2CCCCC2)cc1 -0.6%
COc1ccc(C/C(N)=N/OC(=O)c2ccco2)cc1OC -4.3%
CCOc1ccc(C(=O)NC(=S)Nc2ccc(N3CCOCC3)c(Cl)c2)cc1[N+](=O)[O-] 1.7%
O=C(NNc1cc(Cl)ccc1Cl)c1cccnc1Cl -3.3%
COc1cc(/C=C/C(=O)O)cc(S(=O)(=O)Nc2ccccc2SC)c1OC 6.4%
C/C(=N\NC(=O)c1ccc(NS(=O)(=O)c2cccs2)cc1)c1ccc2ccccc2c1 -2.7%
COc1ccc(C)cc1NC(=O)C(Sc1ccccc1)c1ccccc1 (stereo not drawn) -3%
Cc1nc2ccccc2nc(C)c1=NOCc1ccc(Cl)cc1Cl -3.2%
CN(C)c1nccc(NCc2ccccc2)c1C#N 0.6%
CC(C)(C)C(=O)N1CCC[C@@]1(CO)C(=O)O 1.3%
COc1ccc(/C=C/C(=O)c2cc(Br)ccc(=O)c2O)cc1 12.7%
CC(CNc1ccc([N+](=O)[O-])c2cccnc12)Nc1c([N+](=O)[O-])cc(C(F)(F)F)cc1[N+](=O)[O-] (stereo not drawn) 13.7%
CC1(C)CC(=O)CC2(C1)NCC(c1ccccc1Cl)c1c2[nH]c2ccccc12 (stereo not drawn) -3.4%
COCCCNC(=O)CNC(=S)N(Cc1cc(OC)c(OC)c(OC)c1)C1CCCC1 -4.1%
Cc1ccc(S(=O)(=O)N(C)C)cc1NC(=O)COC(=O)C1COc2ccccc2O1 (stereo not drawn) -3.2%
Cc1cc(=O)oc2c1c(C)nn2-c1ccc(Cl)cc1 -6.1%
O=C(Nc1ccc(N2CCOCC2)cc1)c1ccc(-c2ccccc2[N+](=O)[O-])o1 0.3%
O=C(Nc1ccc(N2CCN(C(=O)c3cccs3)CC2)cc1)c1cccnc1Cl -2.2%
CC/C(Cc1ccccc1)=N/NC(=O)CCn1nnc2ccccc21 -4.6%
CN1CCN(C(=O)N2c3ccccc3CCc3ccccc32)CC1 -5.7%
CCCCC(CC)CNC(=O)CCCCn1c(=O)[nH]c2ccsc2c1=O (stereo not drawn) -0.9%
CCn1c(SCC(=O)N/N=C/C=C/c2ccccc2[N+](=O)[O-])nnc1-c1ccccc1 1.3%
CCOC(=O)c1ccccc1N1C(=O)C2Sc3[nH]c(=O)sc3C(/C=C/c3ccccc3)C2C1=O (stereo not drawn) 4.9%
Cc1ccsc1C1C(C#N)=C(N)OC2=C1C(=O)CC(C)C2 (stereo not drawn) -0.4%
O=C(/C=C/c1ccccc1Cl)Nc1ccc(S(=O)(=O)Nc2ncccn2)cc1 -0.8%
Cc1no[n+]([O-])c1COc1ccccc1/C=C1\NC(=S)NC1=O 0.1%
COc1ccc(OC)c(S(=O)(=O)Nc2cccc(-c3ccc4nncn4n3)c2)c1 -3.7%
